The source of these data is the OligoGym collection.
Also: reference of the scale not given here.

The target of the first assay is CNPPD1. The assay can be described thus: pooled miR-30 sensor sort-seq; sequence = guide strand. Particulars: shRNA.
Sequence TAGAGCCTCCTTCGGATCCGGG had a sensor-assay potency score (higher = more potent) of -1.33. Consider TCTGTGTAGGTGTACCAGCCTC, for which the sensor-assay potency score (higher = more potent) was -1.36. The same measure, in the same setting: the figure for TATTTCTTCTGGAGTCGGCGAA is -0.148; for TTCGTCGTTGAAGACCTCCTCC it is 0.0687; for TATGCCACAGCTAACAGGCAAG it is -1.37.

As for TTACTGGCCACCATCATGGAGA, the sensor-assay potency score (higher = more potent) was -0.834. In the case of TAGTCTGGGTTTCGGTGCCGGA, the sensor-assay potency score (higher = more potent) is -1.29. Still for that read-out and setting: as for TTCAATGTACACCAGAGCCAGC, the figure is -1.25; as for TGAAAAGGGAACATTGCTGAGG, -0.362. In turn, TTCGACAGCAATGTCTGCCACC returned a sensor-assay potency score (higher = more potent) of -0.8. With ATGAGCTACGTATTTCTTCTGG, the sensor-assay potency score (higher = more potent) is -0.315.

Sequence TCTCTCTGGAGCTTCTGGCAAA yielded a sensor-assay potency score (higher = more potent) of -0.958.

Another assay has as its target CNTD1. The assay is described as above. The following applies: shRNA.
On to TTCATGCAGAAGATAGACCAGG, for which the sensor-assay potency score (higher = more potent) was -0.656. Regarding TTTAGTGTGTAGATAGCCTAGA, the sensor-assay potency score (higher = more potent) is 0.238.

In the case of TAGACTGCTGTCTCCCCGGAGT, the sensor-assay potency score (higher = more potent) is -0.817. As for TTTTGGATGAAAGCACTTGCTG, the sensor-assay potency score (higher = more potent) is -1.34.

As to TAAACTTGTTGACAAGCTGCTG, the sensor-assay potency score (higher = more potent) is -0.0466. AAACTTGTTGACAAGCTGCTGT came in with a sensor-assay potency score (higher = more potent) of 0.446. TTCTAGGATTTCTACAGCCTGG came in with a sensor-assay potency score (higher = more potent) of -0.787. On the same count and under the same terms, the figure for TTTGGATGAAAGCACTTGCTGC is -0.907; for TTACCATAAACCTTTCTAGGAT it is -0.637; for TAAGAGAACTCAGCAATGCTTG it is -0.451. Sequence TCTCTTATTATCTCTTGGCTGG came in with a sensor-assay potency score (higher = more potent) of -0.35.
